Test results published in PubChem BioAssay (NCI).
About 83,000 compounds went through this panel and 20% of them were active in at least one assay; those are over-represented in the sample as a whole.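 A percent growth of 40 corresponds to 60% growth inhibition; 0 means no net growth; -100 means all cells died. Active threshold: below 10.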 Activity calls are given as the source filed them.

Experiments:
Experiment in all cases: NCI-60 one-dose screen, 48 h (100 = growth as untreated, 0 = no growth, -100 = all killed)
Conditions in all cases: 10 µM unless noted
SK-MEL-2 melanoma = system: SK-MEL-2 melanoma
EKVX NSCLC = system: EKVX NSCLC
SN12C renal = system: SN12C renal
UO-31 renal = system: UO-31 renal
TK-10 renal = system: TK-10 renal
ACHN renal = system: ACHN renal
CAKI-1 renal = system: CAKI-1 renal
A498 renal = system: A498 renal
HL-60(TB) leukemia = system: HL-60(TB) leukemia
CCRF-CEM leukemia = system: CCRF-CEM leukemia
MOLT-4 leukemia = system: MOLT-4 leukemia
SR leukemia = system: SR leukemia
RPMI-8226 leukemia = system: RPMI-8226 leukemia
OVCAR-8 ovarian = system: OVCAR-8 ovarian
OVCAR-5 ovarian = system: OVCAR-5 ovarian
OVCAR-4 ovarian = system: OVCAR-4 ovarian
SK-OV-3 ovarian = system: SK-OV-3 ovarian
IGROV1 ovarian = system: IGROV1 ovarian
OVCAR-3 ovarian = system: OVCAR-3 ovarian
HS 578T breast = system: HS 578T breast

Measured: growth

COC12CC3(C)C(C4=CC(=O)OC4)CCC3(O)C3CCC4=CC(=O)CCC4(CO1)C32 (stereo not given)
inactive: SK-MEL-2 melanoma 24.9% | EKVX NSCLC 103% | SN12C renal 105% | UO-31 renal 80.7% | TK-10 renal 101% | ACHN renal 96.8% | CAKI-1 renal 105% | A498 renal 120% | HL-60(TB) leukemia 123% | CCRF-CEM leukemia 116% | MOLT-4 leukemia 119% | SR leukemia 117% | RPMI-8226 leukemia 118% | OVCAR-8 ovarian 99.9% | OVCAR-5 ovarian 99.5% | OVCAR-4 ovarian 105% | SK-OV-3 ovarian 117% | IGROV1 ovarian 98.6% | OVCAR-3 ovarian 118% | HS 578T breast 103%

COc1cc(/C=C\[N+](=O)[O-])ccc1OCc1ccccc1
inactive: SK-MEL-2 melanoma 89.5% | EKVX NSCLC 91.5% | SN12C renal 56.6% | UO-31 renal 30.2% | TK-10 renal 66.3% | ACHN renal 46.4% | CAKI-1 renal 73.7% | A498 renal 71.1% | CCRF-CEM leukemia 14.5% | OVCAR-8 ovarian 52.9% | OVCAR-5 ovarian 98.5% | OVCAR-4 ovarian 85.3% | SK-OV-3 ovarian 91.4% | OVCAR-3 ovarian 19.9% | HS 578T breast 42.9%
active: HL-60(TB) leukemia 3.4% | MOLT-4 leukemia 1.1% | SR leukemia -24.2% | RPMI-8226 leukemia -45.6% | IGROV1 ovarian 7.94%

COc1cc(C2C3=C(CCCC3=O)N(CCO)c3cc4c(cc32)CCC4)cc(OC)c1OC (stereo not given)
inactive: SK-MEL-2 melanoma 76.9% | EKVX NSCLC 81.2% | SN12C renal 92.6% | UO-31 renal 67.8% | TK-10 renal 82.1% | ACHN renal 94.9% | CAKI-1 renal 64% | A498 renal 100% | HL-60(TB) leukemia 102% | CCRF-CEM leukemia 20.3% | MOLT-4 leukemia 93.5% | SR leukemia 117% | RPMI-8226 leukemia 76.2% | OVCAR-8 ovarian 83.5% | OVCAR-5 ovarian 96.1% | OVCAR-4 ovarian 75.5% | SK-OV-3 ovarian 114% | IGROV1 ovarian 98.4% | OVCAR-3 ovarian 93.5% | HS 578T breast 99.9%

C[C@]12C[C@H](c3ccoc3)OC(=O)[C@H]1CC[C@@]1(C)[C@@H]2[C@H]2C=C[C@]1(O)C(=O)O2
inactive: SK-MEL-2 melanoma 94.9% | EKVX NSCLC 95.4% | SN12C renal 97.6% | UO-31 renal 88% | TK-10 renal 88.6% | ACHN renal 108% | CAKI-1 renal 81.9% | A498 renal 105% | HL-60(TB) leukemia 73.5% | CCRF-CEM leukemia 96% | MOLT-4 leukemia 96% | SR leukemia 100% | RPMI-8226 leukemia 95.4% | OVCAR-8 ovarian 95.3% | OVCAR-5 ovarian 104% | OVCAR-4 ovarian 93.7% | SK-OV-3 ovarian 95.7% | IGROV1 ovarian 96% | OVCAR-3 ovarian 102% | HS 578T breast 107%

CC[PH+](CC)CC.O=COC1OC([S-])C(OC=O)C(OC=O)C1OC=O.[Au+] (stereo not given)
active: SK-MEL-2 melanoma -72.5% | EKVX NSCLC -41.2% | SN12C renal -90.9% | UO-31 renal -91.2% | TK-10 renal -97.7% | ACHN renal -99.7% | CAKI-1 renal -92.8% | A498 renal -82.2% | HL-60(TB) leukemia -33.3% | CCRF-CEM leukemia -11.4% | MOLT-4 leukemia -29.1% | SR leukemia -18.4% | RPMI-8226 leukemia -27.2% | OVCAR-8 ovarian 1.43% | OVCAR-5 ovarian -98.5% | OVCAR-4 ovarian -89.8% | SK-OV-3 ovarian -45.5% | IGROV1 ovarian -78.3% | OVCAR-3 ovarian -91.8%
inactive: HS 578T breast 14.5%

CC[C@H](C)[C@H](NC(=O)c1ncccn1)C(=O)N(C)[C@H](C[C@@H](OC(C)=O)c1nc(C(=O)N[C@@H](Cc2ccccc2)C[C@H](C)C(=O)OC)cs1)C(C)C
inactive: SK-MEL-2 melanoma 43.9% | EKVX NSCLC 58.5% | SN12C renal 45.7% | UO-31 renal 50.5% | TK-10 renal 41% | ACHN renal 50.8% | CAKI-1 renal 61% | A498 renal 28.1% | CCRF-CEM leukemia 10.4% | MOLT-4 leukemia 20.2% | SR leukemia 14.7% | RPMI-8226 leukemia 17.7% | OVCAR-8 ovarian 22.8% | OVCAR-5 ovarian 74.3% | OVCAR-4 ovarian 50.6% | SK-OV-3 ovarian 44.1% | IGROV1 ovarian 49.5% | HS 578T breast 18.3%
active: HL-60(TB) leukemia -42.8% | OVCAR-3 ovarian -18.4%
